The values below come from ChEMBL document CHEMBL1961873, “Compounds: GSK PKIS; Assays: Nanosyn kinase panel” (2012).

The target in experiment [1] is Serine/threonine-protein kinase pim-2 (Homo sapiens) (UniProt Q9P1W9). The following applies: at 1 µM.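 Also: each value is a mean of the inhibition measurements against the kinase.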
In experiment [2] the target is Serine/threonine-protein kinase pim-3 (Homo sapiens) (UniProt Q86V86). The following applies: at 0.1 µM.
Experiment [3] shares this target. The note with it: at 1 µM.
Experiment [4] concerns the target T1, MAP kinase-activated protein kinase 5 (Homo sapiens) (UniProt Q8IW41).
T1 sequence (whole entry): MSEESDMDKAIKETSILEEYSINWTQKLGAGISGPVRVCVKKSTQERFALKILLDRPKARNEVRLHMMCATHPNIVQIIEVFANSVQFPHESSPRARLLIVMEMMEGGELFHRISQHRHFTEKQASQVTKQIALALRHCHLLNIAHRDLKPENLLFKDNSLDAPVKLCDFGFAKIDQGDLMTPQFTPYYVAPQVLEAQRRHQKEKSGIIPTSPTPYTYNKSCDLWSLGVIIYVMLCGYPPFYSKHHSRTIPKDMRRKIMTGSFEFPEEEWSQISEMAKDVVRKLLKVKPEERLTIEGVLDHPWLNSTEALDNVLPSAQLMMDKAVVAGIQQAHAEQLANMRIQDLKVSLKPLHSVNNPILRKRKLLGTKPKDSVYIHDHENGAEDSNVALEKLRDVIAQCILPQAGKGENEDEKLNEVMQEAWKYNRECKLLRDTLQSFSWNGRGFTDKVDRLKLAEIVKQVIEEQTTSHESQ
The note with it: at 0.1 µM.

Experiment [5] concerns the target T1, MAP kinase-activated protein kinase 5 (Homo sapiens). The note with it: at 1 µM.
Experiment [6] addresses Serine/threonine-protein kinase SIK1 (Homo sapiens) (UniProt P57059). The following applies: at 1 µM.
The target of experiment [7] is Serine/threonine-protein kinase SIK2 (Homo sapiens) (UniProt Q9H0K1). The note with it: at 1 µM.
Chain of Serine/threonine-protein kinase SIK2 (Homo sapiens) (Q9H0K1 whole entry, looked up): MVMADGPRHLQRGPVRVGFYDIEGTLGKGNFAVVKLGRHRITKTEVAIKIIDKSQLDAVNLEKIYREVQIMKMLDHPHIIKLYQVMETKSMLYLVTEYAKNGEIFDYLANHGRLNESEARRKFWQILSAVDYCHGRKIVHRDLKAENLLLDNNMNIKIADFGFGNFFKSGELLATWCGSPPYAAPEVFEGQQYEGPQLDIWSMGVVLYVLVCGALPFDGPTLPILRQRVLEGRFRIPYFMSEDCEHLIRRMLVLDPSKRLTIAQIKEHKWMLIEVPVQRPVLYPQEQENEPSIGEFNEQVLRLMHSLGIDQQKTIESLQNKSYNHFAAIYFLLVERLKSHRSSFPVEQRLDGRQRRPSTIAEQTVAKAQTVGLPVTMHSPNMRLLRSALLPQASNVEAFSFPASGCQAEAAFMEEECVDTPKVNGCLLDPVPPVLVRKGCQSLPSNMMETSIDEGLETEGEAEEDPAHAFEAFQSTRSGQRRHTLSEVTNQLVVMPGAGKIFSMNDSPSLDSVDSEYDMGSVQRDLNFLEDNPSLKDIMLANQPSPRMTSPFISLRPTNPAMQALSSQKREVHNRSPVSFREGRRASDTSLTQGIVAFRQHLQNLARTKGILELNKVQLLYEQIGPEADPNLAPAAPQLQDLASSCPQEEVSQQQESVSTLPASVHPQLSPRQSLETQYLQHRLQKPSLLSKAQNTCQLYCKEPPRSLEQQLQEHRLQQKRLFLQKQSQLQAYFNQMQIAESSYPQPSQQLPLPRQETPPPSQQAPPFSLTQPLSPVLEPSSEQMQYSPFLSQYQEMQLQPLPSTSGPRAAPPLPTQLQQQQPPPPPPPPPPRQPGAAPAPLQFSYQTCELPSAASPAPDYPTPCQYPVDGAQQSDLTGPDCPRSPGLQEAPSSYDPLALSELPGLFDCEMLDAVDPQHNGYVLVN
Experiment [8] deals with T2, Serine/threonine-protein kinase TBK1 (Homo sapiens) (UniProt Q9UHD2).
T2 sequence (whole entry): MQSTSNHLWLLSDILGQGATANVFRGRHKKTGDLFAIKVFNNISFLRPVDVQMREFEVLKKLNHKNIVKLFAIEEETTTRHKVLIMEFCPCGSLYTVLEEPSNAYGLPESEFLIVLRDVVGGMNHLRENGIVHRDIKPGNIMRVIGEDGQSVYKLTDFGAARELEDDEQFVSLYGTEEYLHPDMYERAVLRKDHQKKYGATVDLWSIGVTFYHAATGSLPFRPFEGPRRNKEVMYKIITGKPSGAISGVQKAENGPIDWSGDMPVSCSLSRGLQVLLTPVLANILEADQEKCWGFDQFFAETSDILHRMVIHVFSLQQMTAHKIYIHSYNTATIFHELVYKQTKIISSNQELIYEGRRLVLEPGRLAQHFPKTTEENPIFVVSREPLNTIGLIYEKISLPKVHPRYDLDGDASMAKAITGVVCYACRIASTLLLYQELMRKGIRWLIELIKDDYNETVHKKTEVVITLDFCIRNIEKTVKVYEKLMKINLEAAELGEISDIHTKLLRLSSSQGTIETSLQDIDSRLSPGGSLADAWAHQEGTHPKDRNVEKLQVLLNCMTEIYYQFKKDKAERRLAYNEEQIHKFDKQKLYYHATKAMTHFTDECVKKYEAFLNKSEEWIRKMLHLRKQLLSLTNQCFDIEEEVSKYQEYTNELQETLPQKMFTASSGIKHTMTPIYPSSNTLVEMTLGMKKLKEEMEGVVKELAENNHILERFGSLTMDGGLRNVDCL
The note with it: at 0.1 µM.

Experiment [9] has as its target Serine/threonine-protein kinase SIK1 (Homo sapiens) (UniProt P57059). The following applies: at 0.1 µM.
Experiment [10] has as its target Serine/threonine-protein kinase SIK2 (Homo sapiens) (UniProt Q9H0K1). The following applies: at 0.1 µM.

As a reminder, the inhibition is the relative decrease from the control value, in per cent.

Chain of Serine/threonine-protein kinase SIK1 (Homo sapiens) (P57059 whole entry): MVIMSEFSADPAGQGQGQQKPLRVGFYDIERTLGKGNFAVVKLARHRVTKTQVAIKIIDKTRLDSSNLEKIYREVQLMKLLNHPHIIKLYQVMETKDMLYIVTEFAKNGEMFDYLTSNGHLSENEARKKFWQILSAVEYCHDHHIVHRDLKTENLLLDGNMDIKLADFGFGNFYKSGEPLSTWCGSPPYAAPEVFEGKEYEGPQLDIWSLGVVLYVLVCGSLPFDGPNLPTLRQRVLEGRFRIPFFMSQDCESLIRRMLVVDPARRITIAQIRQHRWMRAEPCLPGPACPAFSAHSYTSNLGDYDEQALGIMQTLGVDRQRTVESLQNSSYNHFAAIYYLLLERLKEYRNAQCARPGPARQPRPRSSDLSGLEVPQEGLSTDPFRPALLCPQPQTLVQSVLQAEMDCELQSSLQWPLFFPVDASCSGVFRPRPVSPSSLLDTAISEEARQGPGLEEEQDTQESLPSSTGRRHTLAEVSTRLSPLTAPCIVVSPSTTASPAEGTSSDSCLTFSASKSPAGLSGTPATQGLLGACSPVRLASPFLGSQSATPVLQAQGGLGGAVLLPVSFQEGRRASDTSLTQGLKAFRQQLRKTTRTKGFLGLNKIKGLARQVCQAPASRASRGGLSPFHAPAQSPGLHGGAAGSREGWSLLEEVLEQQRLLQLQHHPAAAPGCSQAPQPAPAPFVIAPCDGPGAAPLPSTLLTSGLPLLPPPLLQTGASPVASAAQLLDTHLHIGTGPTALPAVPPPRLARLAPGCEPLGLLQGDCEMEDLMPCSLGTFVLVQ
Chain of Serine/threonine-protein kinase pim-2 (Homo sapiens) (Q9P1W9 whole entry, looked up): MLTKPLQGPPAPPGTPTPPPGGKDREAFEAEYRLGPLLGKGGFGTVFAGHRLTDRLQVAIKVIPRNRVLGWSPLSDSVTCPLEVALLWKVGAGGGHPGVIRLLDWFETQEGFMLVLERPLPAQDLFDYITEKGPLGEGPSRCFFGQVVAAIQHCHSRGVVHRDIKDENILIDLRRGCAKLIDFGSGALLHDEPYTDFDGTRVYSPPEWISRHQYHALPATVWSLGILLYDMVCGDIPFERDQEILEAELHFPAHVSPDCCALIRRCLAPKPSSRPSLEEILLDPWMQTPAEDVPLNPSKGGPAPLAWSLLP

Take `Nc1nc(-c2ccc3c(c2)C(=Cc2cc(Br)c(O)c(Br)c2)C(=O)N3)cs1`: the inhibition in experiment [1] is 50.1%; in [2], 5.73%; in experiment [3], 42.7%; in experiment [4], -1.39%; in [5], -0.3%; in experiment [6], -3.45%. Moreover, the inhibition in [7] is -0.64%; in experiment [8], 0.67%.
`Cc1nn(C)c2cc(N(C)c3ccnc(Nc4cccc(S(N)(=O)=O)c4)n3)ccc12`: the inhibition in [1] is 0.81%; in experiment [2], 0.16%; in [3], -0.2%; in experiment [4], 0.87%; in [5] it was 1.23%; in experiment [9] it was 9.49%. In addition, the inhibition in [6] is 55.3%; in [10], 7.91%; in experiment [7], 24.3%; in experiment [8], 2.88%.
`COc1cc(C=NNc2ncnc3c2cnn3-c2ccccc2)ccc1O`: the inhibition in experiment [1] is 2.11%; in [2], -0.48%; in experiment [3] it was -0.21%; in experiment [4] it was 0.22%; in experiment [5], -0.53%; in experiment [9], 5.32%. The inhibition worked out at 18.5% in experiment [6], 7.72% in [10], 20.4% in experiment [7] and 3.55% in experiment [8].
On to `CS(=O)(=O)Nc1ccc(N/C=C2\C(=O)Nc3ccccc32)cc1`, for which the inhibition in experiment [1] is 0.67%; in experiment [2], 0.5%; in experiment [3] it was 2.02%; in experiment [4] it was -0.78%; in experiment [5], -0.07%; in experiment [6] it was 2.58%. In addition, the inhibition is 4.05% in experiment [10], -6.11% in experiment [7] and 0.52% in experiment [8].
Consider `COc1ccccc1Nc1ncc(-c2ccccc2)o1`, for which the inhibition is 0.53% in experiment [1]; 0.22% in [2]; 0.86% in experiment [3]; 2.09% in experiment [4]; 1.9% in experiment [5]; -1.04% in experiment [9]. The inhibition in experiment [6] turned out to be 14.1%; in experiment [10] it was 1.94%; in experiment [7] it was 5.2%; in experiment [8], 1.18%.
Consider `Nc1ncnc2occ(-c3ccc(NC(=O)Nc4cc(C(F)(F)F)cc(C(F)(F)F)c4)cc3)c12`, for which the inhibition is 0.27% in experiment [1]; -1.29% in experiment [2]; -2.53% in experiment [3]; 0.61% in [4]; 0.59% in [5]; 1.96% in experiment [9]. In addition, the inhibition in experiment [6] is 2.47%; in experiment [10], 3.48%; in experiment [7], 4.42%; in experiment [8] it was -0.65%.
With `COc1ccc(-c2coc3ncnc(N)c23)cc1`, the inhibition was 1.01% in [1]; -0.83% in experiment [2]; -1.2% in experiment [3]; 0.93% in experiment [4]; 0.22% in [5]; 1.16% in [9]. The inhibition in [6] is 10.4%; in experiment [10], 5.46%; in experiment [7] it was 7.65%; in [8], -0.45%.
With `CCn1c(-c2nonc2N)nc2cnc(Oc3cccc(NC(=O)c4ccc(OCCN5CCOCC5)cc4)c3)cc21`, the inhibition in experiment [1] is 0.68%; in experiment [2] it was -1.8%; in [3], 2.09%; in experiment [4], 0.82%; in experiment [5], 1.44%; in experiment [9] it was 4.8%. The inhibition in [6] amounted to 10.1%; in experiment [10], 8.55%; in experiment [7] it was 13.8%; in experiment [8], 0.71%.
In the case of `COc1cc2ncn(-c3cc(OCc4ccccc4C(F)(F)F)c(C(N)=O)s3)c2cc1OC`, the inhibition in experiment [1] was -2.85%; in [2], -0.3%; in experiment [3], 5.54%; in experiment [4], 1.22%; in experiment [5] it was 2.23%; in [9] it was 9.96%. Moreover, the inhibition came out at 56.6% in experiment [6], 5.82% in [10], 35.4% in experiment [7] and 3.59% in experiment [8].
With `CC(C)=Cc1cccc2c1/C(=N/Nc1ccc(S(N)(=O)=O)cc1)C(=O)N2`, the inhibition in experiment [1] is 0.68%; in experiment [2] it was 1.74%; in [3], 3.98%; in experiment [4], 0.48%; in [5], 2.48%; in experiment [9] it was 3.24%. Besides, the inhibition in experiment [6] came to 11.2%; in experiment [10] it was 4.69%; in experiment [7], 15.5%; in experiment [8] it was 3.78%.
Turning to `Cc1ccc(C(=O)NC2CCCCC2)cc1-c1ccc(C(=O)NCC2CC2)cc1`, the inhibition is 1.66% in [1]; 22.2% in experiment [2]; -1% in [3]; 0.69% in experiment [4]; -0.72% in experiment [5]; 3.08% in experiment [9]. Besides, the inhibition in [6] turned out to be 8.02%; in [10], 2.73%; in [7], 1.96%; in [8] it was 1.75%.
Take `[O-][S+]1CCN(Cc2ccc(-c3ccc4ncnc(Nc5ccc(OCc6ccccc6)c(F)c5)c4c3)o2)CC1`: the inhibition in experiment [1] was 0.23%; in experiment [2] it was -1.55%; in experiment [3] it was -1.98%; in [4], 0.41%; in [5] it was -0.19%; in [9], 3.06%. The inhibition worked out at 3.96% in experiment [6], 3.09% in experiment [10], 5.38% in experiment [7] and 1.1% in experiment [8].
Consider `COc1ccc(COc2ccc(Cc3cnc(N)nc3N)cc2OC)cc1`, for which the inhibition in [1] is 3.29%; in experiment [2] it was 2.12%; in experiment [3], 0.23%; in experiment [4], -0.2%; in experiment [5], -1.74%; in experiment [9], -2.62%. Besides, the inhibition in experiment [6] is 2.92%; in experiment [10] it was -5.52%; in experiment [7] it was -1.07%; in [8], 2.12%.
In the case of `COc1cccc(-n2ncc3c(N/N=C/c4cccc(F)c4)ncnc32)c1`, the inhibition was -2.82% in experiment [1]; -0.58% in [2]; -0.78% in [3]; 0.63% in experiment [4]; 0.71% in [5]; 5.56% in [9]. Also, the inhibition is 11.9% in experiment [6], 5.11% in experiment [10], 14.4% in experiment [7] and 1.92% in experiment [8].
On to `CCn1c(-c2nonc2N)nc2c(C#CC(C)(C)O)nc(OC[C@@H](N)c3ccccc3)cc21`, for which the inhibition in experiment [1] is 2.38%; in experiment [2], 0.56%; in experiment [3] it was 5.51%; in [4], -0.92%; in experiment [5], -1.02%; in experiment [9], 1.01%. Further, the inhibition in experiment [6] is 0.3%; in [10], -1.91%; in experiment [7], 1.75%; in [8], 0.4%.
Turning to `N#Cc1c(NC(=O)c2cccc3ccccc23)sc2c1CCCC2`, the inhibition in [1] was -0.27%; in experiment [2], -0.51%; in [3], -1.85%; in experiment [4] it was 0.72%; in [5], 0.28%; in experiment [9] it was 7.26%. Moreover, the inhibition in experiment [6] came to 9.67%; in [10] it was 2.47%; in experiment [7] it was 12.4%; in [8], 0.12%.
As to `CCN1CCC(CC(=O)Nc2n[nH]c3nc(-c4cccs4)c(Br)cc23)CC1`, the inhibition is 1.48% in experiment [1]; -0.6% in experiment [2]; 5.95% in experiment [3]; -1.45% in [4]; -0.83% in [5]; -7.57% in experiment [9]. The inhibition in experiment [6] is -6.71%; in experiment [7] it was -4.25%; in experiment [8], -0.25%.
